TNFa cytotox – toxic to HUVEC cells under TNF alpha stimulation; AID 848; cell count reduction, % at 2 µM; 0.17% of 93,000 active; HUVEC TNFalpha-stimulated, Hoechst cell count, imaging;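 active = cell count reduction exceeding the screen mean by over 5 SD, scaled to untreated wells per plate, cut at about 78% in these data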;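 also: cells counted after 24 h of TNF alpha exposure following the 1 h pretreatment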
NFkB transloc pot – enhances IL-1B driven NFkB nuclear translocation; HUVEC IL-1B NFkB p65 nuclear translocation imaging; activation, % at 2 µM; 0.3% of 94,000 active;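 active = activation above 40%, about the mean plus 3 SD, also judged a hit on visual image review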;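 also: percent activation is computed from the nuclear over cytoplasmic p65 intensity ratio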
VCAM1 TNFa inh – reduces TNF alpha induced VCAM1 expression in HUVEC | HUVEC TNFa-induced VCAM-1 immunofluorescence, high-content imaging | AID 802 | inhibition, % at 2 µM | 0.48% of 95,000 active;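 active = inhibition above the batch mean plus 3 SD, with images confirmed as a hit by eye, cut at about 37% in these data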;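 also: 0% = TNF-stimulated DMSO wells and 100% = unstimulated control wells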
HUVEC tox IL1B – HUVEC cytotoxicity counter-screen, IL-1B stimulated; 0.41% of 94,000 active; AID 845; HUVEC cell count loss, Hoechst imaging; cell count reduction, % at 2 µM;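 active = cell count reduction more than 3 SD above the screen-wide mean, cut at about 70% in these data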;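 also: normalized per plate to untreated control cells as the no-loss baseline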
IL1B NFkB inh – blocks IL-1B driven NFkB nuclear translocation in HUVEC cells. HUVEC IL-1B NFkB p65 nuclear translocation imaging. inhibition, % at 2 µM. 0.43% of 94,000 active. AID 796;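 active = inhibition above about 30% together with a positive call from visual inspection of the well image, limit read from the data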;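 also: nuclear over cytoplasmic p65 intensity ratio measured by imaging; 0% = IL-1B stimulated DMSO wells and 100% = unstimulated DMSO wells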
E-sel TNF inh – TNF alpha driven E-selectin expression inhibition; HUVEC TNFa-induced E-selectin immunofluorescence, high content; inhibition, % at 2 µM; 0.71% of 120,000 active; AID 1246;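 active = inhibition above the batch mean plus 3 SD, and confirmed as a hit on visual image review, cut at about 43% in these data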;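 also: 0% = TNF-stimulated DMSO wells and 100% = unstimulated control wells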
Starred values were filed as active, the others as inactive; / = no result shown. Sampled rows, rich in hits. Any-hit rate of the full collection: about 1.8%.

SMILES | TNFa cytotox | NFkB transloc pot | VCAM1 TNFa inh | HUVEC tox IL1B | IL1B NFkB inh | E-sel TNF inh
O=C(OCC(=O)N1CCc2ccccc21)c1ccc(Cl)nc1 | / | 7 | / | -7 | -7 | -21
COc1ccc(N(C(C)=O)S(=O)(=O)c2cccc3cccnc23)cc1 | / | / | / | / | / | 19
CN1CC=C2C(C#N)=C(N)C(C#N)(C#N)[C@H](c3cccc(Cl)c3)C2C1 (some centres undefined) | -4 | -34 | 2 | -42 | 34* | 8
Cc1ccc(/C(O)=C2\C(=O)C(=O)N(CCCN(C)C)C2c2ccccn2)cc1 (centres undefined) | / | 3 | / | -7 | -3 | 1
Cc1ccccc1-c1cc(-c2ccccc2O)on1 | 2 | 2 | 47* | -42 | -2 | 2
Cc1ccccc1CSCC(Nc1ccc(C(=O)O)cc1[N+](=O)[O-])C(=O)O (centres undefined) | -11 | / | -9 | / | / | 7
O=C1c2cccnc2C(Nc2ccc(F)c(Cl)c2)N1Cc1cccs1 (centres undefined) | / | / | / | / | / | 12
NC(=O)C1(N2CCCCC2)CCN(C2CC(=O)N(Cc3cccs3)C2=O)CC1 (centres undefined) | 13 | -32 | 11 | 9 | 32* | 0
COC(=O)C1=C(C)N(C)C(=O)NC1c1ccc(C)cc1 (centres undefined) | -38 | -1 | -16 | -42 | 1 | 1
Cc1cccc(-c2noc(CCC(=O)NCC3CCCO3)n2)c1 (centres undefined) | -18 | 32 | 7 | -5 | -32 | -11
COc1ccc(-n2nc3c(c2NC(=O)c2ccc(S(=O)(=O)N4CCOCC4)cc2)CS(=O)(=O)C3)cc1 | / | / | / | / | / | -4
CCOC(=O)C(Cc1ccccc1)NC(C)=O (centres undefined) | -4 | -16 | 30 | 92* | 16 | 4
COc1ccc(/C=N/N2C(=O)C3C4C=CC(CC4)C3C2=O)c(OC)c1 (centres undefined) | / | / | / | / | / | -46
C=CCNC(=S)N1CCN(CCN=CC2=C(O)CC(c3ccco3)CC2=O)CC1 (centres undefined) | -10 | -54 | -7 | 93* | 54* | -16
CCc1nnc(NC(=O)CCC(=O)N2CCN(C3CCCCC3)CC2)s1 | -6 | 5 | 15 | 8 | -5 | 18
Cc1ccccc1OCCCC(=O)Nc1ccc(N2CCOCC2)cc1 | / | / | / | / | / | 76*
COc1cc2[nH]c(=O)n(CCCCCC(=O)NCCCN3CCCC3=O)c(=O)c2cc1OC | 4 | 3 | 4 | -7 | -3 | -15
NC(=O)/C=C\C(=O)Nc1cccc(C(F)(F)F)c1 | / | -94 | 10 | 84* | -30 | 10
O=C(CCn1c2c(c3ccccc31)CCCC2)NNC(=O)c1ccccc1[N+](=O)[O-] | / | / | / | / | / | 81*
CCOC(=O)C1C(=O)NC(N2CCCCC2)=NC1c1ccccc1 (centres undefined) | / | / | / | / | / | -16
CC(C)(C)C(=O)Nc1nnc(CSCc2ccccc2F)s1 | -13 | -1 | -3 | -4 | 1 | -14
COc1ccc(OC)c(S(=O)(=O)N2CCC(C(=O)N3CCc4ccccc4C3)CC2)c1 | -14 | 6 | 7 | -9 | -6 | 6
Cc1ccc(-n2c(-c3ccccc3)c[n+]3c2CCc2ccccc2-3)c(C)c1 | / | / | / | / | / | -25
CCc1cccc(NC(=O)c2ccc(NS(=O)(=O)c3c(C)noc3C)cc2)c1 | -11 | 4 | 8 | -6 | -4 | 1
O=C(c1cnccn1)N1CCN(c2ccccc2)CC1 | 4 | 10 | -2 | -9 | -10 | 59*
SMILES | TNFa cytotox | NFkB transloc pot | VCAM1 TNFa inh | HUVEC tox IL1B | IL1B NFkB inh | E-sel TNF inh
Cc1cc(C)c(S(=O)(=O)Nc2ccc3c4c(cccc24)CC3)c(C)c1 | 57 | -42 | 89* | 59 | 42* | 15
C=C(C)CC(NCCc1ccccc1)c1ccco1 (centres undefined) | / | / | / | / | / | 72*
COc1ccc(CCNC(=O)c2n[nH]c(=O)c3ccccc23)cc1 | / | 7 | / | 16 | -7 | -30
O=C(CCN1C(=O)/C(=C\c2ccccc2Cl)SC1=S)N1CCN(c2ccccc2)CC1 | 5 | -14 | 5 | -16 | 14 | 58*
COc1ccc(Cc2noc(COc3ccc(Cl)cc3)n2)cc1 | 5 | -1 | -18 | 1 | 1 | -14
CCSc1nnc(-c2cccs2)o1 | 75 | 12 | 45 | 1 | -12 | 100*
Cc1ccc(-n2c(C)cc(C)c(C#N)c2=O)cc1C | / | / | / | / | / | -20
O=C(N/N=C/C(Br)=C/c1ccccc1)c1n[nH]c2c1CCC2 | 71 | -41 | 91* | 16 | 40* | /
CCC1=Nc2cc(C(=O)NCCCOC)ccc2Sc2ccccc21 | 42 | / | 60* | / | / | 33

Compound activity as filed in PubChem BioAssay.
